In test [1] the target is Rap guanine nucleotide exchange factor 3 (Homo sapiens) (UniProt O95398). Description: Confirmatory qHTS for antagonist of cAMP-regulated guanine nucleotide exchange factor 3 (EPAC1) (AID 1645880). Also: nearly all actives have a fitted effect of over 55% in size. Also: potency is read from the fitted curve at half-maximal effect. The method in brief:
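Released BODIPY-GDP fluoresces less than Rap1-bound BODIPY-GDP; the signal is followed at 480/540 nm at 5-min intervals over 30 min, after 5 min at room temperature. Reactions contain 100 nM EPAC1, 250 nM RAP1B-BODIPY-GDP and 50 uM GDP; results are normalized to ATA and DMSO.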
(qHTS replaces the single test concentration by a dilution series.)

Test [2] has the same target. The test can be described thus: Confirmatory qHTS for agonist of cAMP-regulated guanine nucleotide exchange factor 3 (EPAC1) (AID 1645881). Also: nearly all actives have a fitted effect of over 75% in size. Also: potency is read from the fitted curve at half-maximal effect.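 As to activation: EPAC1 catalysed release of BODIPY-GDP from Rap1B seen as fluorescence loss; 100% = effect of cAMP agonist control.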
Test [3] concerns the target Rap guanine nucleotide exchange factor 4 (Homo sapiens) (UniProt Q8WZA2). Description: Confirmatory qHTS for agonist of cAMP-regulated guanine nucleotide exchange factor 4 (EPAC2) (AID 1645884).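 Also: nucleotide exchange releases bodipy-GDP from Rap1 and this lowers its fluorescence; nearly all actives have a fitted effect of over 65% in size.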 Also: potency is read from the fitted curve at half-maximal effect.
Test [4] shares this target. Description: Confirmatory qHTS for antagonist of cAMP-regulated guanine nucleotide exchange factor 4 (EPAC2) (AID 1645885). Also: nearly all actives have a fitted effect of over 25% in size. Also: potency is read from the fitted curve at half-maximal effect.
For test [5], the target named is Rap guanine nucleotide exchange factor 3 (Homo sapiens) (UniProt O95398). The test can be described thus: Counterscreen qHTS for antagonist of cAMP-regulated guanine nucleotide exchange factor 3 (EPAC1) (AID 1645888). Also: % of control where 0% means no effect. In outline: (§1)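 Rap1B–BODIPY-GDP (250 nM) with 50 uM GDP; compounds pin-transferred to 9.74 nM–152 uM final (activator) or from 7.32 nM upwards (inhibitor). Fluorescence Ex/Em 480/540 nm read at 5 and 30 min, then after adding cAMP or buffer, at room temperature.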
Chain of Rap guanine nucleotide exchange factor 3 (Homo sapiens) (O95398 whole entry, looked up): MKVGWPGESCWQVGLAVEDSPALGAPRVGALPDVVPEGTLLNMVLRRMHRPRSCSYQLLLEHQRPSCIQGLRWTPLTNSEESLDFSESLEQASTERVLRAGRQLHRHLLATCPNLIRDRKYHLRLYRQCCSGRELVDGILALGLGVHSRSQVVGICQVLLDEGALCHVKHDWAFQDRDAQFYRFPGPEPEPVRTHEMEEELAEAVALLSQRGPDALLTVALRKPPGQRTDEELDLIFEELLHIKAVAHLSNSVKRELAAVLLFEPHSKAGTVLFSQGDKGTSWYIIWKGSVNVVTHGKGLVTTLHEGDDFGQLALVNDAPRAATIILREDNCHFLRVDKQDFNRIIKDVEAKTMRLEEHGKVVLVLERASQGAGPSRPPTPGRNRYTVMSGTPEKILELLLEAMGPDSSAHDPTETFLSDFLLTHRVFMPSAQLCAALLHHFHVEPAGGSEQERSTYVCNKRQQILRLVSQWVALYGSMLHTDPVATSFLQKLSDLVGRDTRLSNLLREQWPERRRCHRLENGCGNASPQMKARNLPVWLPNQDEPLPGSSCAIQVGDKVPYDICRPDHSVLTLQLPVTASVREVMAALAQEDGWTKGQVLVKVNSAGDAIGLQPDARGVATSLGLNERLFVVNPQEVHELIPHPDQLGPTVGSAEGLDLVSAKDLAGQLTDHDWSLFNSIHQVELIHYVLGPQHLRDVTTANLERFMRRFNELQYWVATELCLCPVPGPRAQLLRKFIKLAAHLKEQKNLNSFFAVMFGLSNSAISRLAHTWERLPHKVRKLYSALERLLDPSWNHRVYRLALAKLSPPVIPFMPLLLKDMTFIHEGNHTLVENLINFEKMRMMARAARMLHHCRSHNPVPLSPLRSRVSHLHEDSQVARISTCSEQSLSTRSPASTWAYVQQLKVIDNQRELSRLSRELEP
Background: A counterscreen serves to expose hits that act by an unwanted route or on another target.

For test [6] the target is unchanged. Description: Counterscreen qHTS for agonist of cAMP-regulated guanine nucleotide exchange factor 3 (EPAC1) (AID 1645889). Also: nearly all actives have a fitted effect of over 40% in size. Also: potency is read from the fitted curve at half-maximal effect. As to activation: % of control where 0% means no effect. The method in brief:
as §1

Test [7] addresses Tumor susceptibility gene 101 protein (Homo sapiens) (UniProt Q99816). The test can be described thus: qHTS Assay for Iinhibitors of HIV-1 Budding by Blocking the Interaction of PTAP/TSG101: Hit Validation (AID 651600). Also: potency is read from the fitted curve at half-maximal effect; nearly all actives have a fitted effect of over 70% in size. In outline:
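Measuring PTAP–Tsg101 interaction by FP: protein at 10 uM and fluorescent peptide at 50 nM (final), buffer 10 mM HEPES pH 7.5 with 0.15 M NaCl, 3 mM EDTA, 0.1 mM TCEP, 0.01% Tween 20; 20 min incubation, r.t.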

Test [8] in a line: AP1 Signaling Pathway (AID 357; active = well fitted curve in either direction with a large enough effect, not every such curve was filed as active;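 also: ME-180 reporter cells stimulated with EGF at its EC50 level; % is scaled to controls: 0 for no effect and ±100 for the full control effect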). The method in brief:
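AP-1-bla ME-180 cells, Opti-MEM + 0.5% dialyzed FBS, plated overnight 37 °C. Cpd titration + EC50 EGF, 5 h 37 °C. CCF4 2.5 h RT; ex 405, em 460/530 ratio → %activity, AC50.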

A short description of test [9]: NFAT Signaling Pathway (AID 444; active = well fitted curve in either direction with a large enough effect, not every such curve was filed as active;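 also: carbachol stimulus at about its EC50 of 1 µM final; % is scaled to controls: 0 for no effect and ±100 for the full control effect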). The note with it: Jurkat NFAT-bla M1, carbachol, beta-lactamase ratio, 5 h; at 17.2 µM (top of the series). The method in brief:
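Jurkat cells with NFAT-driven β-lactamase reporter and co-expressed M1 receptor, stimulated with carbachol (final 1 uM, ~EC50), compound titration, 5 h at 37 °C. CCF4 loaded 1 h at RT; 460/530 nm ratio gave %activity and AC50.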

Test [10] is described as follows: Stat Signaling Pathway (AID 446; active = well fitted curve in either direction with a large enough effect, not every such curve was filed as active;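 also: ME-180 cervical cancer cells given 40 pM IL-6 alongside compound; SIE-controlled beta-lactamase reporter measured as 460/530 nm FRET emission ratio; % is scaled to controls: 0 for no effect and ±100 for the full control effect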). The method in brief: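 Compound effects on IL-6-induced STAT reporter activity were measured in ME-180 cells. After overnight culture, cells were co-treated with 40 pM IL-6 for 5 hrs before beta-lactamase substrate loading at room temperature.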
Test [11] has as its target Glucocorticoid receptor (Homo sapiens) (UniProt P04150). The test can be described thus: GR-GFP Redistribution (AID 450;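 active = compounds whose dose series gives a full or clear partial fitted curve of increased nuclear translocation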; also: potency is read from the fitted curve at half-maximal effect). Particulars: U2OS GR-GFP nuclear translocation, laser cytometry, 2 h.
The target is the same in test [12]. Description: GR-EFC Redistribution (AID 451; calls by dose curve; also: potency is read from the fitted curve at half-maximal effect). Particulars: CHO-K1 GR-EFC translocation, beta-gal luminescence, 2 h. The method in brief:
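CHO-K1 cells expressing nuclear EA and GR-ED fragments of b-gal; compounds titrated up to 46 uM final, 2 h at 37 C. GR nuclear translocation read as complemented b-gal luminescence after 1 h RT detection.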

The target of test [13] is Mitogen-activated protein kinase 10 (Mus musculus) (UniProt Q61831). Description: JNK3 AlphaScreen Assay (AID 530; active = well fitted curve in either direction with a large enough effect, not every such curve was filed as active;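 also: kinase came from lysate of stimulated human HepG2 cells; signal reports phosphorylation of biotinylated GST-cJun 1-79 at Ser73 with 10 µM ATP; % is scaled to controls: 0 for no effect and ±100 for the full control effect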). The method in brief:
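Activity was read by AlphaScreen after JNK3-containing HepG2 lysate (cytokine pre-activated) phosphorylated biotinylated GST-cJun with 10 uM ATP at room temperature. Phospho-Ser73 cJun antibody with Protein-A acceptor beads provided detection.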
In general terms: Bead proximity is the source of the signal in Alpha formats.

For test [14], the target named is 3',5'-cyclic-AMP phosphodiesterase 4B (Homo sapiens) (UniProt Q07343). The test can be described thus: qHTS Assay for Inhibitors of PDE-IV (AID 607; active = well fitted activation curve with a large enough effect in the main read-out, with a control signal flat, not every such curve was filed as active; also: % of control where 0% means no effect). In outline:
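ACTOne HEK293 cells carry a modified cAMP-gated CNG channel and express endogenous PDE4; plated 1000 cells/well, compounds up to 22.9 uM final. Membrane-potential dye fluorescence (ex 535/em 590) was read; parental cells received 10 uM forskolin + 100 uM RO 20-1724.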

The target in test [15] is Cytochrome P450 2C9 (Homo sapiens) (UniProt P11712). The test can be described thus: qHTS Assay for Inhibitors and Substrates of Cytochrome P450 2C9 (AID 883). Also: potency is read from the fitted curve at half-maximal effect; nearly all actives have a fitted effect of over 60% in size. The method in brief:
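Signal: luciferase luminescence reporting luciferin produced by CYP2C9. Conditions: 10nM enzyme, Luciferin-H 100uM at KM, 25mM KPO4, 37C, 60 min NADPH-driven reaction. Reference: 57uM sulphaphenazole as 100% inhibition.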

Values without a mark were called inactive. Records with an inconclusive call do not appear. The source made the active and inactive calls. Unless noted, calls follow the shape of the dose curve; as a rule, active = well fitted curve in the direction sought with a large enough effect; inconclusive = small, poorly fitted or top-dose-only effect, or another doubt; inactive = no such curve, though single readings can be large; an effect the other way counts as inactive or inconclusive. Where only a bound is given, the exact number is not on record here.

Chain of Glucocorticoid receptor (Homo sapiens) (P04150 whole entry, looked up): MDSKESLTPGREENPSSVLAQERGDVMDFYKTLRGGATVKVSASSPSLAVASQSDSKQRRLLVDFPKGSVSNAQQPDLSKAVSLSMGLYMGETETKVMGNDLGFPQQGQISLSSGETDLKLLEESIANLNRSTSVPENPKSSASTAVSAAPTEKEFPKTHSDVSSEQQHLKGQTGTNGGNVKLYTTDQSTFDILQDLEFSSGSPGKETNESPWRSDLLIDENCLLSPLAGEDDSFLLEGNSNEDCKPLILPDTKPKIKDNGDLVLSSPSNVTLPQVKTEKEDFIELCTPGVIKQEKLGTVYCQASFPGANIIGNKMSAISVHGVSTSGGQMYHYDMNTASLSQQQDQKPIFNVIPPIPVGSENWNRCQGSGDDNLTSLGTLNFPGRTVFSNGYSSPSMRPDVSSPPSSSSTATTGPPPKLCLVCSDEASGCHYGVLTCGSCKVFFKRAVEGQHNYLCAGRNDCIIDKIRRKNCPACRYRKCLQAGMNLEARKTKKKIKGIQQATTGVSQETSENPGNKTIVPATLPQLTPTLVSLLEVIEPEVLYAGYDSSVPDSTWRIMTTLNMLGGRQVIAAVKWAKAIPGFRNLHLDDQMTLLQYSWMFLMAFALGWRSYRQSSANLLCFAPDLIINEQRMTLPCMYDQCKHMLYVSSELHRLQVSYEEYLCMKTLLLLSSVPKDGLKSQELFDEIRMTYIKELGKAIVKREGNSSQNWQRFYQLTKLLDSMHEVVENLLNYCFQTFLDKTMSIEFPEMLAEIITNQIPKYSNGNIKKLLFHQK
Chain of Rap guanine nucleotide exchange factor 4 (Homo sapiens) (Q8WZA2 whole entry, looked up): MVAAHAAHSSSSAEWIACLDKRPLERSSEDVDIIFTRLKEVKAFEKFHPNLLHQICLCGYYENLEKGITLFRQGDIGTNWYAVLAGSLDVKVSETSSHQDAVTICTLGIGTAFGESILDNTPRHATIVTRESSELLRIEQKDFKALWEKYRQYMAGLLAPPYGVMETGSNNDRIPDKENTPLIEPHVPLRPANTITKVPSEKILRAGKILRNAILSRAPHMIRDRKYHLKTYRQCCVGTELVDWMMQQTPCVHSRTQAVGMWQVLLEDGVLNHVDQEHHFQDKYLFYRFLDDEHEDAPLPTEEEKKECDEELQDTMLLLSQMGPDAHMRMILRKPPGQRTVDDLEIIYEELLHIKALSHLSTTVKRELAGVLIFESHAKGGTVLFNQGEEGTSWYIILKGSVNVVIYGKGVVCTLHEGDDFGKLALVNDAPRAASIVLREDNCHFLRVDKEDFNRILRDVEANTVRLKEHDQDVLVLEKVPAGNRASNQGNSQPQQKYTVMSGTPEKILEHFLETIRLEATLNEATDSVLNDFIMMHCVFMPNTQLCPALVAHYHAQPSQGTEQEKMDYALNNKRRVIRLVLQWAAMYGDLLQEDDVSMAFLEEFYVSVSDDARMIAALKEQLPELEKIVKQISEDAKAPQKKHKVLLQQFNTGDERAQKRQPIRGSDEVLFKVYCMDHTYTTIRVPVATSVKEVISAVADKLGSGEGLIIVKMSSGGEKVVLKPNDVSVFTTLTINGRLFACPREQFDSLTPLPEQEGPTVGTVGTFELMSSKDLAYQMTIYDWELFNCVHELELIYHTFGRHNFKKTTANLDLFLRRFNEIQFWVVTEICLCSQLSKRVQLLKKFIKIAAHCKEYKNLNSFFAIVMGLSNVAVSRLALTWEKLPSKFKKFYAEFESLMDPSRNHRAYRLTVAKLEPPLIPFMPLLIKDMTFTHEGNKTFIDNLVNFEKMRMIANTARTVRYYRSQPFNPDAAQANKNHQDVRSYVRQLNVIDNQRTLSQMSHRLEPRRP
Chain of Cytochrome P450 2C9 (Homo sapiens) (P11712 whole entry, looked up): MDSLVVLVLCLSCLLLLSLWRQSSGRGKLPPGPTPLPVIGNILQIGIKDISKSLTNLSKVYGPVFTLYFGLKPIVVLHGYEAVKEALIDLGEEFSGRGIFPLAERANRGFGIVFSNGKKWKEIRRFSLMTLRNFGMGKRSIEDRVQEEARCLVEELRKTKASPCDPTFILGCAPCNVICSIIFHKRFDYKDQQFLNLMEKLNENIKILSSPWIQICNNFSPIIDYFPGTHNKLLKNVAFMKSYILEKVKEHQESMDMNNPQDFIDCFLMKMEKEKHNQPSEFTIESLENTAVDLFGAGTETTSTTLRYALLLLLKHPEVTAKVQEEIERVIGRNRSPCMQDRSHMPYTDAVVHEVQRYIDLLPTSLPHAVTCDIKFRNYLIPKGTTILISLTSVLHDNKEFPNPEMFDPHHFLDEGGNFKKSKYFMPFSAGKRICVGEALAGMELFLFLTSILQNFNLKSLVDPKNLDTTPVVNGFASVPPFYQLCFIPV
Chain of 3',5'-cyclic-AMP phosphodiesterase 4B (Homo sapiens) (Q07343 whole entry, looked up): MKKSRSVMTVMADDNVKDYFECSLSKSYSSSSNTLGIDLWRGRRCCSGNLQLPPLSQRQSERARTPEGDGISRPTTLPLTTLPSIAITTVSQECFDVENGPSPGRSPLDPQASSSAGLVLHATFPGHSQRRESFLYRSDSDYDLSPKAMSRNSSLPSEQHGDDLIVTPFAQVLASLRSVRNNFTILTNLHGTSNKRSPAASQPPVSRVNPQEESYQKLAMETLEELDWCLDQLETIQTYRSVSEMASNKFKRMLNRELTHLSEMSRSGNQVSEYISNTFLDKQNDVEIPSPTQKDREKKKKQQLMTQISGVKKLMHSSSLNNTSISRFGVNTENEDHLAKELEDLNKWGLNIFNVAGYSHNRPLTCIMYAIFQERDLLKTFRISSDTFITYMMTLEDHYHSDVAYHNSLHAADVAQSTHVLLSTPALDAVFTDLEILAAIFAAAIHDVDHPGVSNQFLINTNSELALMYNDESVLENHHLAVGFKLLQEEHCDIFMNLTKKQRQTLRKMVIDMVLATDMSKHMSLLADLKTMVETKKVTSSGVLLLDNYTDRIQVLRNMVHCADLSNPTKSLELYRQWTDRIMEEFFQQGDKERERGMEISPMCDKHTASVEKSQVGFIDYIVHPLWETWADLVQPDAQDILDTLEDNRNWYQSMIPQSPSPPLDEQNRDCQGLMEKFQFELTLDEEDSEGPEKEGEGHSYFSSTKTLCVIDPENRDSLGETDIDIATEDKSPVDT
Chain of Tumor susceptibility gene 101 protein (Homo sapiens) (Q99816 whole entry, looked up): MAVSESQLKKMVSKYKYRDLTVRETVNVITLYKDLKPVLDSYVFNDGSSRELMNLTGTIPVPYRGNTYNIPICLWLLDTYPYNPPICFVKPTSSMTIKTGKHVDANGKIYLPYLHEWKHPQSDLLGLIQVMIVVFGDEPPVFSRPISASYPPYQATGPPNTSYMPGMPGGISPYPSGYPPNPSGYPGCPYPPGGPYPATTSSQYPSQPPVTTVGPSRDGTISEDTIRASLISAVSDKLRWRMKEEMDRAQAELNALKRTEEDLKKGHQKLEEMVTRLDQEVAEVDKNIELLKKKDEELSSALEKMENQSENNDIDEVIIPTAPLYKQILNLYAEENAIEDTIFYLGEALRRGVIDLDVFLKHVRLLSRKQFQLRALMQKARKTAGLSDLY

For `CCC(=NCCCO)c1c(O)n(-c2ccc(OC)cc2)c(=O)[nH]c1=O`, the Potency result in test [1] and in test [2] was “inactive” in each case. The activation is 2.6% [at 17.1 µM, percent relative to cAMP agonist control] in test [3] and -4.42% [at 30.8 µM] in [6]. Moreover, the activity change, negative = inhibition in [4] was -12.3% [at 12.7 µM]; in [5], -14.3% [at 30.8 µM].

Regarding `CCn1c(O)c(C=Nc2ccc(N3CCOCC3)cc2)c(=O)n(CC)c1=S`, the values for the Potency in [7] and in test [3] were 9.19 µM (active) and 112 µM (active), respectively. Further, the Potency result in [1], in test [2] and in [4] was “inactive” throughout. In [5], the compound was called inactive.

For `COc1ccc(-n2c(O)c(/C=C/C=Nc3ccccc3)c(=O)[nH]c2=O)cc1`, the Potency entry in test [1] is “inactive”. Further, the Potency in test [2] was 100 µM (active); in test [3] it was 89.1 µM (active); in test [4], 16.9 µM (active); in test [6] it was 35.5 µM (active). In [5], the call was inactive.

With `CCN(CC)c1ccc(N=Cc2c(O)n(-c3cc(OC)ccc3OC)c(=O)[nH]c2=O)cc1`, the outcome in [8] and in test [10] was inactive. For the same compound, the activity change, negative = inhibition was -6.84% in test [9], -9.2% [at 12.7 µM] in test [4] and -4.74% [at 30.8 µM] in [5]. The Potency was above 20.6 µM in test [11] and 70.8 µM (active) in test [2]. For the same compound, the Potency result in test [1] was “inactive”. Further, in test [3], the activation is 4.47% [at 17.1 µM, percent relative to cAMP agonist control].

Turning to `COc1ccc(C(=O)C2CN(C)CC2c2ccc(Cl)cc2)cc1` (configuration not stated), the Potency result in test [1] and in test [2] was “inactive” throughout. Besides, the activation in [3] was 2.15% [at 17.1 µM, percent relative to cAMP agonist control]; in test [6], 27.2% [at 30.8 µM]. In addition, the activity change, negative = inhibition in [4] was -16.3% [at 12.7 µM]; in test [5] it was 7.3% [at 30.8 µM].

Consider `CN1C(=O)/C(=C/c2cccn2-c2ccc3ccccc3c2)C(=O)NC1=S`, for which the Potency in test [1] was 33.8 µM (active). The Potency result in test [2], in test [3], in test [4] and in [6] was “inactive” each time. Also, in test [5], the outcome was inactive.

`COC(=O)C1=C(c2cc3ccccc3s2)C[C@@H]2CC[C@H]1N2C(=O)NCc1ccc(C(F)(F)F)cc1`: the Potency result in [1], in test [2], in test [3], in test [4] and in test [6] was “inactive” each time.

With `CC(C)c1ccc(C(c2c(O)c3ccccc3oc2=O)c2c(O)c3ccccc3oc2=O)cc1`, the compound was classed as inactive in test [8] and in test [5]. Also, the Potency in test [11] was above 46 µM; in [12], above 9.22 µM; in test [15] it was 3.16 µM (active); in test [1] it was 15.1 µM (active). Also, in test [13], the activity change, negative = inhibition is -6.98% [at 11.4 µM]. The Potency entry in test [14], in [2], in test [3], in [4] and in test [6] was “inactive” throughout.

For `Cc1ccc(N2C(=O)NC(=O)/C(=C\C=C\c3ccco3)C2=O)cc1C`, the Potency in test [1] was 33.8 µM (active). Further, the Potency result in test [2], in test [3], in test [4] and in test [6] was “inactive” each time. Also, the compound was called inactive in test [5].

As for `O=c1nc(/C=C/c2ccc(Cl)cc2Cl)cc(C(F)(F)F)[nH]1`, in test [1], the Potency is 44.7 µM (active). Moreover, in test [2], the Potency entry was “inactive”. Moreover, the activation is -2.31% [at 17.1 µM, percent relative to cAMP agonist control] in test [3] and 4.81% [at 30.8 µM] in test [6]. Also, the activity change, negative = inhibition in test [4] was -10% [at 12.7 µM].

The values above are taken from PubChem BioAssay (NCATS).
